# Measured values from PubChem BioAssay (NCI).
# Compounds without any hit were thinned out: in the full panel of roughly 83,000, 20% have a hit.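 Single-concentration screen, 48 h exposure, 96-well plates. Endpoint: percent growth. Below 10 = active.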 Unmarked numbers belong to inactive results. Calls of active or inactive are those of the source.
# Test system: NCI-H226 lung
# Assay: NCI-60 one-dose screen, 48 h (100 = growth as untreated, 0 = no growth, -100 = all killed)
# Details: 10 µM unless noted
row,SMILES,growth
1,N#CSc1c[nH]c2cccc(/C=C/C(=O)/C=C(O)/C=C/c3cccc4[nH]cc(SC#N)c34)c12,-73.1% (active)
2,COCCn1cc(-c2csc(-c3c[nH]c4ccc(Br)cc34)n2)c2cccnc21,58%
3,N#CC1CCc2c(c(-c3ccc4nc(N)sc4c3)nc3ccc4[nH]ncc4c23)C1 (stereo not given),51.1%
4,NS(=O)(=O)c1ccc(-c2cc(-c3nnc(SCC(=O)Nc4ccc(C(=O)/C=C/c5ccc(Cl)cc5)cc4)n3-c3ccccc3)c3ccccc3n2)cc1,96.6%
5,O=C(Nc1cc(Cl)ccc1O)c1cccc(Nc2ccnc(C(F)(F)F)c2)c1,54.2%
6,CC/C(Cc1ccccc1)=C(\c1ccc(OCCCN(C)C)cc1)c1ccc(OC(=O)NCc2ccccc2)cc1,86.4%
7,Clc1c(Cl)[n+](Cc2ccc3ccccc3c2)cn1Cc1ccc2ccccc2c1,44.4%
8,CSC(SC)=C(C#N)c1nc2ccccc2s1,59%
9,O=C(CN1CCCCCC1)Nc1nc2ccc(NCc3ccc(Cl)cc3)cc2s1,93.5%
10,CCC1S/C(=N\N=C(\C)c2cc3cc(Cl)ccc3o2)N(c2ccccc2)C1=O (stereo not given),113%
11,Cc1ccc(C)c(/C=C2\CN(C(=O)OC(C)(C)C)C/C(=C\c3cc(C)ccc3C)C2=O)c1,89%
12,COc1ccc(-c2n[nH]c(=O)c3nc(NC(=S)Nc4ccc(Oc5ccccc5)cc4)sc23)cc1,95.5%
13,O=C1/C(=C\c2ccccn2)c2ccccc2N1c1c(Cl)cccc1Cl,25.2%
14,Cc1ncc(C(=O)Nc2ccc(CN3CCN(C)CC3)c(C(F)(F)F)c2)cc1C#Cc1cnc(N)c2ncccc12,42.6%
15,CNC(=O)c1cc(Oc2ccc3c(c2)sc2nc(-c4ccc(OC)cc4)cn23)ccn1,61.6%
16,O=C1Nc2c(C(=O)O)cccc2/C1=N/c1n[nH]c(=S)s1,86.2%
17,COC(=O)c1ccc(NC(=O)Nc2ccc(C(=O)OC)cc2)cc1,99%
18,COc1ccc(/C=C/C(c2cc(OC)c(OC)c(OC)c2)n2ccnc2)cc1O (stereo not given),88.4%
19,Cc1nc2sc(C(=O)Nc3cccc(Br)c3C)c(N)c2cc1C(O)c1ccccc1 (stereo not given),38.3%
20,C=C1C(=O)O[C@H]2[C@H]1CC/C(COC(=O)/C=C/C(=O)OC/C1=C/CC[C@@]3(C)O[C@H]3[C@H]3OC(=O)C(=C)[C@@H]3CC1)=C\CC[C@@]1(C)O[C@@H]21,80.6%

row,SMILES,growth
1,COc1ccc(-c2ccc(-c3ccc(C(=N)N)nc3)s2)cc1Cl,77.7%
2,COc1cc(/C=N/Nc2ccc(Br)cc2)cc(OC)c1OC,80.1%
3,C#CCOc1cccc(-c2ncnc3cc(NC(=O)C=C)ccc23)c1,69.9%
4,O=c1ccc(=O)n(-c2nc(-c3ccc([N+](=O)[O-])cc3)cs2)[nH]1,96.3%
5,CCCCCCCCCCCCCCCCCC1=NC(C)(C)CN1CC(C)O (stereo not given),102%
6,CC1=C(C(=O)Nc2nc(-c3ccc(Cl)cc3)cs2)[C@H](c2ccc(O)cc2)NC(=O)N1,87.8%
7,O=C(Cn1nnc2ccccc21)N/N=C/c1c[nH]c2ccccc12,77%
8,Cn1c(=O)c2[nH]c(SCC(=O)Nc3ccc(C(=O)/C=C/c4ccccc4Cl)cc3)nc2n(C)c1=O,93.1%
9,O=c1nc(-c2ccccc2)c2cc(-c3ccc(C(F)(F)F)nc3)ccc2[nH]1,100%
10,CN(C)S(=O)(=O)Oc1ccc(-c2sc3cc(OS(=O)(=O)N(C)C)ccc3c2C(=O)c2ccc(OCCN3CCCCC3)cc2)cc1,64.6%
11,O=S(=O)(NCCCNc1nccc(-c2c(-c3cccc(F)c3)nc3occn23)n1)c1ccc(F)cc1,39.6%
12,Cc1ccc(-c2nc(N3CCNCC3)c3oc(-c4ccc(C)cc4)nc3n2)cc1,97.6%
13,COc1ccc(Cn2cc3c(c2-c2ccccc2)CCc2cnoc2-3)cc1,43.6%
14,CC(C)(C)n1cc(-c2ccnc(NCCCNS(=O)(=O)c3ccc(C(F)(F)F)cc3)c2)c(-c2cccc(F)c2)n1,91.1%
15,O=C(/C=C/c1ccccc1)c1ccc(Nc2nc(Nc3ccc(F)cc3)nc(Nc3ccc(Cl)cc3)n2)cc1,96.1%
16,COc1ccc2c(c1)/C(=N/c1n[nH]c(=S)s1)C(=O)N2,96.8%
17,Cc1ccc2nc(NC(=O)CSc3nc(-c4ccccc4)c(C#N)c4nnnn34)sc2c1,94.7%
18,N=C(N)c1ccc(-c2ccc(-c3cc(Cl)cc(Cl)c3)s2)nc1,93.7%
19,COc1ccc(Oc2nc(Nc3ccc(N4CCOCC4)cc3)ncc2NC(=O)Nc2cc(OC)cc(OC)c2)cc1,32.7%
20,CCCCNc1cc(-c2cn[nH]c2-c2cc(C)cc(OC)c2)nc(-c2cccnc2)n1,87.4%
